In ChEMBL document CHEMBL3988442, “University of Dundee, Small-Polar-MMV Screening Library” (2021):
The campaign covered roughly 69,000 compounds. About 50 (0.07%) showed an effect of 50% or more. For the sample, strong results were picked, then their nearest neighbours and some compounds at random.

What follows are compounds tested against Lysine--tRNA ligase (Plasmodium falciparum (isolate 3D7)) (UniProt Q8IDJ8) (assay: Pf-KRS-1 (Lysyl-RNA Synthetase-1, KRS-1, cytosolic KRS) from Plasmodium falciparum. Inhibitor assay, 384 well plate, luminescence read.). Conditions: 30 µM.
Type: functional
Design: scale not given: in the data most compounds retested in dose-response had high values

Sequence of Lysine--tRNA ligase (Plasmodium falciparum (isolate 3D7)) (Q8IDJ8 1-583): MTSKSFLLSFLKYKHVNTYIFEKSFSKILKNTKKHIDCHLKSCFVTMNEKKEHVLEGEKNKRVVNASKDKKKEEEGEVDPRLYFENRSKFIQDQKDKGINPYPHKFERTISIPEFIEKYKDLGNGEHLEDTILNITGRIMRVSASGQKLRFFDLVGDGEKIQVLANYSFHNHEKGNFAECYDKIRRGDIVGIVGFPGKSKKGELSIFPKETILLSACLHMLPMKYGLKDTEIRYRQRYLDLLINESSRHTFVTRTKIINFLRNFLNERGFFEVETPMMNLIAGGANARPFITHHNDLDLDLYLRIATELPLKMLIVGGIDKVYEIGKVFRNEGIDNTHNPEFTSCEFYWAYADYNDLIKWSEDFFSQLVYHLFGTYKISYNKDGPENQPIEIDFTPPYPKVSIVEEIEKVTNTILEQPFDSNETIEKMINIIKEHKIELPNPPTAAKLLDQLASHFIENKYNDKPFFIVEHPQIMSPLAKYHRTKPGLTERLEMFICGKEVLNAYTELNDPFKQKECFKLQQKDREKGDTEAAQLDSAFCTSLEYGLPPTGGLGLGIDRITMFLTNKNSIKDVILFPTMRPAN

SMILES | Percent Effect [%]
CCCn1nc2c(cc1=O)CN(CC1CCCCO1)CC2 (stereo not drawn) | 8.29
CCO[C@@H]1CN(S(=O)(=O)c2cn(C)cn2)[C@@H]2CCCO[C@@H]21 | 3.16
CNc1nc2c(s1)C(c1ccccc1F)CC(=O)N2 (stereo not drawn) | 79.2
CC(C)Oc1ccccc1C1CC(=O)Nc2c1cnn2C (stereo not drawn) | 1.57
Cc1cccc(CN2C[C@@H]3OCCN(S(=O)(=O)N(C)C)[C@@H]3C2)c1 | 2.13
O=c1[nH]c2c(c(=O)n1C1CCCCC1)CCC2NCc1ccccc1 (stereo not drawn) | 11.2
O=C(NC1CC(F)(F)C1)[C@]12COC[C@H]1CN(Cc1ccsc1)C2 | 3.2
O=C1CO[C@@H]2CN(Cc3nccs3)C[C@H]2N1Cc1ccncc1 | 3.56
O=C1C[C@H]2[C@@H](CCN2C(=O)Cc2cccs2)N1Cc1ccncc1 | 3.5
CCC(=O)N1CC[C@H]2C(=O)N(Cc3ccc(OC)cc3)CCO[C@H]2C1 | 4.55
O=C(NCc1ccoc1)Nc1ccc(CN2CCOC2=O)cc1 | 2.38
CN1[C@H](CN2CCCC2)C[C@@H]2CN(C(=O)Cc3cccs3)CC[C@@H]21 | -1.4
CC1CCC(N2Cc3nc(N)ncc3C2=O)CC1 (stereo not drawn) | 73.8
Cc1nnsc1CN1C[C@H]2CC[C@@H]1CN(Cc1ccccc1)C2 | 2.23
COc1cccc(C2SCC(=O)Nc3n[nH]cc32)c1OC(C)C (stereo not drawn) | 1.84
CC(C)CN1Cc2nc(N3CCCC3)ncc2C1=O | 6.16
COC(=O)c1ccc(CNC(=O)Nc2ccc(=O)n(C)c2)cc1 | -0.542
COCCN1C(=O)[C@H]2CC[C@@H]1CN(S(=O)(=O)c1ccc(OC)cc1)C2 | 5.86
COc1cccc(-c2n[nH]c3c2CN(C(=O)c2ccncc2)CC3)c1 | 0.631
CC(C)Oc1ccccc1C1CC(=O)Nc2nc(N3CCOCC3)sc21 (stereo not drawn) | 82.6
CC1(C)CC(N2Cc3nc(N)ncc3C2=O)CC(C)(C)N1 | 1.77
CNC(=O)N1CC[C@H]2N(C)CC[C@@]2(C(=O)N2CCOCC2)CC1 | 5.59
CCOc1cccc(C2CC(=O)NCc3nc(N4CCCC4)sc32)c1 (stereo not drawn) | 1.45

SMILES | Percent Effect [%]
O=C(c1cnc2[nH]c(=O)[nH]c(=O)c2c1)N1CCCC1C1CCCCC1 (stereo not drawn) | 2.68
CC(=O)N1CCO[C@@H]2CN(S(=O)(=O)C3CC3)CC[C@@H]2C1 | 2.76
O=C(CC1CCCC1)N1C[C@@H]2CCN(c3cccnc3)C[C@@H]2C1 | 1.75
COc1cccc(-c2n[nH]c3c2CN(C(=O)c2cccc(=O)[nH]2)CC3)c1 | 55.1
CN(C(=O)c1ccccn1)c1nc2c(s1)CCc1c-2cnn1C | 0.965
Fc1ccccc1CN1C[C@@H]2OCCN(c3ncccn3)[C@@H]2C1 | -1.46
COCC(=O)N1CCN(S(=O)(=O)c2ccccc2)[C@H]2CS(=O)(=O)C[C@H]21 | 2.66
Cn1cc(C(C)(O)CNc2ccc(Cl)c(C#N)n2)cn1 (stereo not drawn) | 18.4
COc1cccc(C2CC(=O)Nc3nc(N)sc32)c1OC (stereo not drawn) | 62.7
Cc1cccc(C(=O)N2CC[C@H]3C[C@@H](C)O[C@@H]3C2)n1 | 1.1
O=c1c(CN2CCCCC2)coc2ccc(Cl)cc12 | 62.1
Cn1ccnc1NC[C@@H]1CCC[C@@H]2CN(CC3CC3)C[C@@H]21 | 9.69
O=c1[nH]c2c(c(=O)n1C1CCCCC1)CCC2Nc1ccccc1 (stereo not drawn) | 24.4
Nc1nc2c(s1)C(c1c(F)cccc1Cl)CC(=O)N2 (stereo not drawn) | 41.6
CC(NC(=O)C1=NN(C)C(=O)CC1)c1ccccc1Cl (stereo not drawn) | 7.44
COCCn1cc(NC(=O)C(C)CCc2ccccc2F)ccc1=O (stereo not drawn) | 34.2
O=C(c1cocn1)N1C[C@H]2CCC[C@@]2(COCc2cccnc2)C1 | 2.44
COCCN1C(=O)CO[C@H]2CN(Cc3ccccc3Cl)C[C@@H]21 | 3.69
COc1ccccc1C1CC(=O)Nc2c1c(=O)[nH]n2C1CCCC1 (stereo not drawn) | 5.39
Cc1cc(=O)n(C)cc1NC(=O)Cc1cccc(F)c1 | 19.8
Fc1cnc(N2CCO[C@H]3CN(CC4CCC4)C[C@H]32)nc1 | -1.14
CCCn1cc(NC(=O)c2ccc(NC(=O)NC3CC3)cc2)ccc1=O | 3.05
CN(C)C(=O)[C@@H]1C[C@@H]2CCN(C3CCOCC3)C[C@H]2O1 | 1.18

SMILES | Percent Effect [%]
Cc1cc(=O)n(C)cc1NC(=O)Cc1cc(F)ccc1F | 69.1
Cc1cccc(CN2C[C@H](NS(C)(=O)=O)[C@@H]3OCCC[C@@H]32)n1 | 0.332
Cn1ncc2c1NC(=O)CC2c1ccc(Cl)cc1Cl (stereo not drawn) | 9.51
CCn1ncnc1C1CC(=O)NCc2nc(N3CCOCC3)sc21 (stereo not drawn) | 0.366
c1ncc2c(n1)CN(CC1CCCCO1)CC2 (stereo not drawn) | 84.6
CCO[C@@H]1CC[C@H]2[C@H]1OCCN2Cc1ccoc1 | 2.1
CO[C@H]1CCN(C2CCC2)[C@@H]2CN(Cc3ccncc3)C[C@H]12 | 3
COCc1nc2cc(NCc3csc(C)n3)ccc2o1 | 10.7
CC(CCc1ccccc1)NC(=O)Nc1cnn(CC(N)=O)c1 (stereo not drawn) | 2.54
CC(C)n1nc2c(cc1=O)CN(CC1CCCCO1)CC2 (stereo not drawn) | 11.8
N#Cc1cc2c(=O)n(CC(O)Cc3ccccc3)ccc2[nH]c1=O (stereo not drawn) | 4.36
Cc1ncsc1CN1C[C@H](C(=O)N2CCCO2)[C@@H]2CCO[C@@H]2C1 | 0.217
Cc1cc(CN2C[C@@H]3CN(Cc4ccsc4)CCO[C@@H]3C2)no1 | 3.95
Cn1nc2c(cc1=O)CN(Cc1nc(C3CC3)no1)CC2 | 8.16
CC(C)CN1Cc2nc(N)ncc2C1=O | 91.2
CO[C@H]1CN(CC2CCOCC2)[C@@H]2CCCO[C@H]12 | 3.3
Cc1ncsc1CN1C[C@H]2OCC[C@H]2[C@H](C(=O)NCC2CC2)C1 | 0.98
O=C(N1CCCC1)N1C[C@H]2CCC[C@@]2(COCc2ccccn2)C1 | 2.76
COc1ccc(C2CC(=O)NCc3nc(N(C)C)sc32)c(O)c1 (stereo not drawn) | 1.01
CCCN(C(=O)c1cccnc1)c1nc2c(s1)CCc1c-2cnn1C | 44
CN1C(=O)CO[C@H]2CCN(C(=O)Cc3ccc4c(c3)CCCC4)CC[C@@H]21 | 0.27
Cc1cccc(CO[C@H]2CN(c3nnc(C)s3)[C@@H]3CCCO[C@H]23)n1 | 3.74
CNc1nc2c(s1)C(c1cccc(F)c1F)CC(=O)N2 (stereo not drawn) | 50.5

SMILES | Percent Effect [%]
O=C([C@H]1CCS(=O)(=O)[C@@H]2CN(Cc3ccc(F)cc3)C[C@H]12)N1CCCC1 | 7.12
CN(Cc1ccco1)[C@@H]1CN(CC2CCOCC2)C[C@@H]2CCCO[C@@H]21 | -0.34
CC(C)CS(=O)(=O)N1C[C@H]2C[C@H](C(=O)Nc3cccnc3)[C@@H](C1)O2 | -0.957
CN(C)C(=O)N1C[C@@H]2CC[C@H](C1)N(Cc1nnc(C3CC3)o1)C2 | 1.65
COCC(=O)N1C[C@@H](OCc2ccncc2)[C@@H]2OCCC[C@@H]21 | 0.763
O=C(NC1CCCC1)[C@H]1CC[C@@H]2[C@@H](CCN2c2ncc(F)cn2)O1 | -0.28
COCC(=O)N1CC[C@H]2[C@H]1CCN2CC(C)C | 7.19
COc1cccc(CNc2nc(N3CCOCC3)ns2)c1OC | -2.52
COCCn1cc(NC(=O)NC(C)CCc2ccccc2)ccc1=O (stereo not drawn) | 64.7
Cn1nc2c(cc1=O)CN(Cc1nc(-c3cccnc3)no1)CC2 | -1.07
COCCN1C[C@H]2CN(Cc3cccc(OC)c3)CCN2C1=O | 8.64
O=C1CC(c2ccccc2Br)c2sc(N3CCOCC3)nc2N1 (stereo not drawn) | 60.1
CCCN(CCc1cccc(F)c1)c1ccc2nnnn2n1 | 10.9
COc1ccc(CNC(=O)Nc2ccc(=O)n(C)c2)cc1 | 77.6
CCCOC(C)Cn1ccc2[nH]c(=O)c(C#N)cc2c1=O (stereo not drawn) | 61.2
Cc1cccc(S(=O)(=O)N2CC[C@H]3[C@H]2CCN3c2ncccn2)c1 | 1.51
CCCN(C(=O)c1ccncc1)c1nc2c(s1)CCc1c-2cnn1C | 16.2
O=C(c1c[nH]nn1)N1CCCC1C1CCCCC1 (stereo not drawn) | 85.6
CN1C[C@@H]2CC[C@H](CC1=O)N2C(=O)c1ccc(-c2ccccc2)[nH]c1=O | 16.3
COc1ccccc1C1CC(=O)Nc2nc(N3CCCCC3)sc21 (stereo not drawn) | 84.3
CC(C)(C)n1ncc2c1NC(=O)CC2c1c(F)cccc1F (stereo not drawn) | 5.99
OC1CN(c2nc3c(C(F)(F)F)cccc3s2)C1 | -2.21
COc1ccc(CN2C[C@@H]3COC[C@@H](CC(=O)N4CCCC4)[C@@H]3C2)cc1 | 4.49

SMILES | Percent Effect [%]
CCCN(C(=O)COC)c1nc2c(s1)CCc1c-2cnn1C | 74.8
Cc1noc(C)c1CN1CC[C@H]2[C@@H]1CCC(=O)N2CC1CCOCC1 | 3.41
Cn1nc2c(cc1=O)CN(Cc1nc(C(C)(C)C)no1)CC2 | 70.1
CCCN1CCN(C(=O)c2cccc3cccnc23)[C@H]2CS(=O)(=O)C[C@H]21 | -0.361
Cc1nccc([C@H]2C[C@@H]3CCN(S(C)(=O)=O)C[C@H]3O2)n1 | -0.787
Cc1noc(C)c1CN1CC[C@H]2C[C@H](c3nccs3)O[C@@H]2C1 | -0.715
Cn1cc(NC(=O)N2CCCC2c2ccccn2)ccc1=O (stereo not drawn) | 78.9
Cc1ccc(-c2noc(CN3CCc4nn(C)c(=O)cc4C3)n2)cc1 | 1.64
Cc1noc(C)c1CN1CCO[C@H]2CN(CC3CC3)C[C@H]21 | 2.54
c1ccc(CO[C@@H]2CN(Cc3ccoc3)[C@@H]3COC[C@@H]32)nc1 | -0.514
O=c1[nH]c2c(c(=O)n1C1CCCCC1)CCC2Nc1ccccn1 (stereo not drawn) | 28.1
COCCN(C(=O)c1ccccn1)c1nc2c(s1)CCc1c-2cnn1C | 52.4
CC(C)=CCN1C(=O)[C@H]2CC[C@@H]1CN(C(=O)CCc1n[nH]c(C)c1C)C2 | -4.7
CCOCC1CN(Cc2ccc(OC)cc2)Cc2nn(C)cc21 (stereo not drawn) | -4.8
O=C1CC(c2ccccc2C(F)(F)F)c2sc(N3CCOCC3)nc2N1 (stereo not drawn) | 82.6
COC(=O)c1ccc2ccn(CC3COCCO3)c(=O)c2c1 (stereo not drawn) | 26.4
O=C(c1ccco1)N1CC[C@@H]2O[C@H](COCC3CCOCC3)CC[C@@H]21 | 0.363
COc1cccc(CNCc2ccnc(N3CCOCC3)c2)c1OC | 5.86
O=S1(=O)C[C@@H]2[C@H](C1)N(Cc1ccoc1)CCN2Cc1ccncc1 | 8.97
Cc1nnc(NC(=O)NCc2ccoc2)s1 | 0.941
Cn1ncc2c1NC(=O)CC2c1ccccc1Br (stereo not drawn) | 1.2
CC(C)c1ncc2c(n1)CN(CC1CCCCO1)CC2 (stereo not drawn) | 2.58
c1cnnc(N[C@@H]2CC[C@@H]3CN(Cc4c[nH]c5ccccc45)C[C@@H]32)c1 | 0.669

SMILES | Percent Effect [%]
CC(O)CCn1ccc2[nH]c(=O)c(C#N)cc2c1=O (stereo not drawn) | 58.6
Cc1ccc(-c2ccc(C3CNCCO3)nc2)cc1 (stereo not drawn) | 5.24
Cn1cc(NC(=O)NCc2ccoc2)ccc1=O | 58.5
CN(Cc1ccsc1)C(=O)Nc1ccc(=O)n(C)c1 | 28.4
COc1ccccc1C1CC(=O)Nc2c1c(=O)[nH]n2C(C)C (stereo not drawn) | -1.35
COc1ccc(C2CC(=O)Nc3c2cnn3C)cc1 (stereo not drawn) | -3.99
O=C1CO[C@H]2CN(C3CCOCC3)C[C@H]2N1Cc1ccccn1 | 2.85
Cn1cc(NC(=O)CCc2ccsc2)ccc1=O | 7.87
CNC(=O)[C@@H]1COC[C@H]2CN(C(=O)COc3ccccc3)C[C@H]21 | 5.31
O=c1[nH]nc(-c2cccs2)c2sc(N3CCOCC3)nc12 | 7.56
Cc1cc(=O)n(C)cc1NC(=O)Cc1ccc(C(F)(F)F)cc1 | 1.6
CC(C)C(=O)N1CCN(C(=O)c2cc(C(C)C)no2)[C@H]2CS(=O)(=O)C[C@H]21 | 2.34
COc1cccc(C2CC(=O)Nc3nc(N4CCOCC4)sc32)c1OC (stereo not drawn) | 77.8
CNc1nc2c(s1)C(c1c(F)cccc1Cl)CC(=O)N2 (stereo not drawn) | 70
COCC(=O)N1C[C@H]2CCC[C@@]2(COC)C1 | 3.43
CS(=O)(=O)NC[C@@H]1OC[C@H]2CN(Cc3ccccc3)CC[C@H]21 | 3.37
O=c1c(CN2CC3CCCN3C[C@@H]2CCO)coc2ccc(Cl)cc12 (stereo partly drawn) | 0.683
O=C(c1cccnc1)N1C[C@H]2CN(Cc3cccc(F)c3)C(=O)[C@H]2C1 | 7.87
